The values below come from PubChem BioAssay (NCATS).

Structures are written as SMILES. Inconclusive results are not listed. Activity calls are given as the source filed them. Calls come from the whole dose curve; as a rule, active = well fitted curve in the direction sought with a large enough effect; inconclusive = small, poorly fitted or top-dose-only effect, or another doubt; inactive = no such curve, though single readings can be large; an effect the other way counts as inactive or inconclusive.

Assay [1] can be described thus: S16 Schwann cell PMP22 intronic element firefly luciferase assay (AID 624032). Note: nearly all actives have a fitted effect of over 30% in size. In outline:
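Rat S16 Schwann cells stably carrying firefly luciferase driven by a PMP22 intronic element, in 10% FBS, treated 24 h at 37 C. ONE-Glo luminescence normalized to PTC124 control and DMSO (0%); curves classed by r2, magnitude and activity.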

Assay [2] relates to 3D7. As to the kind of experiment: qHTS profiling for inhibitors of Plasmodium falciparum proliferation (AID 504749). Note: nearly all actives have a fitted effect of over 60% in size. Particulars: P. falciparum in erythrocytes, SYBR Green DNA, 72 h; series mostly up to 28.7 µM. The essentials:
(§1)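 Each compound contacts P. falciparum-infected red blood cells for 72 h at 37 C; lysis buffer (Tris, EDTA, saponin, Triton X, SYBR Green I) is added and fluorescence measured next morning; values normalized to controls.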
Background: qHTS replaces the single test concentration by a dilution series.

Assay [3] concerns ATS95. The assay is described as above. Particulars: P. falciparum in erythrocytes, SYBR Green DNA, 72 h; series mostly up to 28.7 µM. The essentials:
as §1

Assay [4] deals with C2A. Described as above. Particulars: P. falciparum in erythrocytes, SYBR Green DNA, 72 h; series mostly up to 28.7 µM. The essentials:
as §1

Assay [5] deals with CP191. Described as above. The following applies: P. falciparum in erythrocytes, SYBR Green DNA, 72 h; series mostly up to 28.7 µM. In outline:
as §1

Assay [6] deals with CP217. Described as above. Particulars: P. falciparum in erythrocytes, SYBR Green DNA, 72 h; series mostly up to 28.7 µM. The essentials: as §1
Assay [7] concerns CP250. The description is as above. Particulars: P. falciparum in erythrocytes, SYBR Green DNA, 72 h; series mostly up to 28.7 µM. The essentials:
as §1

Assay [8] relates to CP260. The description is as above. Particulars: P. falciparum in erythrocytes, SYBR Green DNA, 72 h; series mostly up to 28.7 µM. In outline:
as §1

Assay [9] concerns CP335. Described as above. Particulars: P. falciparum in erythrocytes, SYBR Green DNA, 72 h; series mostly up to 28.7 µM. In outline:
as §1

The test system of assay [10] is DIV14. The description is as above. Particulars: P. falciparum in erythrocytes, SYBR Green DNA, 72 h; series mostly up to 28.7 µM. In outline: as §1
The subject of assay [11] is DIV17. Described as above. The following applies: P. falciparum in erythrocytes, SYBR Green DNA, 72 h; series mostly up to 28.7 µM. In outline:
as §1

In assay [12] the test system is DIV30. Described as above. Particulars: P. falciparum in erythrocytes, SYBR Green DNA, 72 h; series mostly up to 28.7 µM. The essentials: as §1
Assay [13] relates to P94_40. The description is as above. The following applies: P. falciparum in erythrocytes, SYBR Green DNA, 72 h; series mostly up to 28.7 µM. In outline:
as §1

Assay [14] concerns PAD. The assay is described as above. Particulars: P. falciparum in erythrocytes, SYBR Green DNA, 72 h; series mostly up to 28.7 µM. The essentials: as §1
Assay [15] deals with PC26. The description is as above. The following applies: P. falciparum in erythrocytes, SYBR Green DNA, 72 h; series mostly up to 28.7 µM. In outline:
as §1

Assay [16] deals with SC27B. The assay is described as above. The following applies: P. falciparum in erythrocytes, SYBR Green DNA, 72 h; series mostly up to 28.7 µM. In outline:
as §1

Assay [17] deals with TAB113. The description is as above. Particulars: P. falciparum in erythrocytes, SYBR Green DNA, 72 h; series mostly up to 28.7 µM. In outline: as §1
Assay [18] relates to DFO2036. Described as above. The following applies: P. falciparum in erythrocytes, SYBR Green DNA, 72 h; series mostly up to 28.7 µM. The essentials:
as §1

Assay [19] concerns TAB165. Described as above. The following applies: P. falciparum in erythrocytes, SYBR Green DNA, 72 h; series mostly up to 28.7 µM. In outline:
as §1

The subject of assay [20] is 7G8. Described as above. The following applies: P. falciparum in erythrocytes, SYBR Green DNA, 72 h; series mostly up to 28.7 µM. The essentials:
as §1
Potency is the fitted concentration of half-maximal effect.

`CCCSS/C(CCO)=C(/C)N(C=O)Cc1cnc(C)nc1N`: in assay [1], the Potency is 10.2 µM (active). Besides, the Potency result in assay [2], in assay [3], in assay [4], in assay [5], in [6] and in [7] was “inactive” in each case. Besides, the Potency entry in [8], in [9], in assay [10], in [11], in [12] and in assay [13] was “inactive” each time. Moreover, the Potency result in [14], in assay [15], in assay [16] and in assay [17] was “inactive” each time.

On to `CC1CCC(O)C/C1=C\C=C1/CCCC2(C)C1CCC2C(C)/C=C/C(C)C(C)C` (configuration not stated), for which the Potency entry in assay [1], in [3], in assay [4], in assay [5], in [6] and in [7] was “inactive” throughout. Further, the Potency entry in assay [8], in [18], in assay [16], in assay [17] and in assay [19] was “inactive” throughout.

Regarding `Oc1cc2cc(CCN3CCN(c4nsc5ccccc45)CC3)c(Cl)cc2[nH]1`, the Potency entry in assay [1], in assay [3], in assay [4], in assay [6], in assay [18] and in assay [13] was “inactive” in each case. Further, the Potency entry in assay [16] and in assay [17] was “inactive” each time. The Potency in assay [20] was 6.31 µM (active); in assay [10] it was 6.75 µM (active).

Consider `C=CCN1CC(C(=O)N(CCCN(C)C)C(=O)NCC)CC2c3cccc4[nH]cc(c34)CC21` (configuration not stated), for which the figures for the Potency in [20], in assay [10] and in [11] were 10 µM (active), 15.1 µM (active) and 13.5 µM (active), respectively. The Potency entry in [7], in [18], in [12] and in [15] was “inactive” throughout.

Consider `C=C1CCC(O)C/C1=C/C=C1\CCC[C@]2(C)[C@@H]([C@H](C)/C=C/[C@H](C)C(C)C)CC[C@@H]12` (some centres not stated), for which the Potency in assay [1] was 36.1 µM (active); in [20] it was 10 µM (active). The Potency entry in assay [2], in [8], in [9], in [10], in assay [11] and in assay [12] was “inactive” each time. For the same compound, the Potency result in assay [15] is “inactive”.

Consider `COC(=O)C1[C@@H](OC)C(OC(=O)COc2ccc(OC)cc2)C[C@@H]2CN3CCc4c([nH]c5cc(OC)ccc45)[C@H]3C[C@H]12` (some centres not stated), for which the Potency is 10 µM (active) in [2]; 7.94 µM (active) in [20]; 11.2 µM (active) in assay [6]; 12 µM (active) in assay [9]; 7.57 µM (active) in [10]; 6.75 µM (active) in assay [11]. The Potency in assay [12] was 8.49 µM (active); in assay [14], 11.2 µM (active); in [19] it was 12.6 µM (active).

Consider `C=C1CC[C@H](O)C/C1=C/C=C1\CCC[C@]2(C)[C@@H]([C@H](C)CC[C@@H](O)C(C)(C)O)CC[C@@H]12`, for which the Potency was 8.91 µM (active) in assay [20]; 13.5 µM (active) in [10]; 13.5 µM (active) in assay [11]; 13.5 µM (active) in assay [12]; 15.1 µM (active) in [15]; 11.2 µM (active) in assay [16]. Besides, the Potency in assay [19] was 14.1 µM (active).

As for `C[C@@H]1CC2[C@@H]3C[C@H](F)C4=CC(=O)C(Cl)=C[C@]4(C)[C@@]3(F)[C@H](O)C[C@]2(C)[C@@]1(O)C(=O)CO` (some centres not stated), the Potency entry in assay [1], in [2], in assay [6], in assay [7], in [9] and in assay [12] was “inactive” in each case. Further, the Potency entry in [16] was “inactive”. Moreover, in assay [20], the Potency is 8.91 µM (active).

Consider `CCC(=O)OC1C(N(C)C)CC(C)O[C@H]1O[C@H]1[C@H](C)[C@@H](O[C@H]2CC(OC)[C@@H](O)C(C)O2)[C@H](C)C(=O)O[C@@H](CC)[C@](C)(O)[C@@H](O)[C@H](C)C(=O)[C@@H](C)C[C@]1(C)O` (some centres not stated), for which the Potency entry in [1], in assay [2], in assay [20], in assay [3], in assay [8] and in assay [10] was “inactive” in each case. For the same compound, the Potency entry in assay [12], in assay [14], in assay [16] and in [17] was “inactive” each time.

`CCN(CC)CCOCCOC(=O)C(CC)(CC)c1ccccc1` (tested in a mixture with another compound): the Potency entry in [1], in [2], in assay [3] and in [14] was “inactive” each time. For the same compound, the Potency in assay [20] was 5.62 µM (active); in assay [5], 10 µM (active); in assay [10], 1.9 µM (active); in assay [11] it was 1.51 µM (active).

Turning to `CC[C@H]1OC(=O)[C@H](C)C(=O)[C@H](C)[C@@H](OC2O[C@H](C)C[C@H](N(C)C)[C@@H]2O)[C@@](C)(OC)C[C@@H](C)C(=O)[C@@H](C)C2N(CCCCn3cnc(-c4cccnc4)c3)C(=O)O[C@@]21C` (some centres not stated), the Potency in [20] was 7.94 µM (active); in assay [10] it was 12 µM (active); in assay [11], 13.5 µM (active); in assay [14] it was 11.2 µM (active). Besides, the Potency result in assay [4], in assay [7], in [18] and in assay [15] was “inactive” each time.

As to `Cc1cncc(C(=O)O)[n+]1[O-]`, the Potency result in assay [1], in assay [2], in [20], in assay [3], in assay [8] and in [9] was “inactive” each time. Also, the Potency result in assay [10], in [11], in assay [12], in assay [13], in [14] and in [15] was “inactive” each time. Moreover, the Potency entry in assay [16] and in assay [17] was “inactive” throughout.

In the case of `CCC1OC(=O)C[C@@H](O)[C@H](C)[C@@H](OC2OC(C)CC(N(C)C)C2O)[C@@H](CC=O)C[C@@H](C)C(=O)/C=C/[C@]2(C)OC2C1C` (some centres not stated), the Potency in assay [20] is 4.47 µM (active); in [9] it was 1.2 µM (active).

For the compound `O=C(O)c1ccccc1-c1c2ccc(=O)cc-2oc2cc(O)ccc12`, in assay [1], the Potency result was “inactive”.

Turning to `CC1=C(/C=C/C(C)=C\C=C\C(C)=C\C=C\C=C(C)\C=C\C=C(C)\C=C\C2=C(C)C[C@@H](O)CC2(C)C)C(C)(C)C[C@H](O)C1`, the Potency in assay [20] was 1.26 µM (active); in assay [8], 10 µM (active); in [9] it was 15.1 µM (active); in assay [10], 12 µM (active); in assay [11], 13.5 µM (active); in [14], 14.1 µM (active). For the same compound, the Potency in [19] was 11.2 µM (active). The Potency entry in [5] and in [17] was “inactive” in each case.

Regarding `C=C1N[C@]2(C(=O)COC(C)=O)[C@@H](C[C@H]3[C@@H]4CCC5=CC(=O)C=C[C@]5(C)[C@H]4[C@@H](O)C[C@@]32C)O1`, the Potency entry in assay [1], in assay [10], in assay [11] and in assay [14] was “inactive” throughout.

As to `O=C(NC(CO)C(O)c1ccc([N+](=O)[O-])cc1)C(Cl)Cl` (configuration not stated), the Potency result in [1], in assay [3], in [11], in assay [12], in [14] and in [15] was “inactive” each time. The Potency result in assay [16] is “inactive”. The Potency in [9] was 4.78 µM (active).
